Test results published in PubChem BioAssay (NCI).
The panel holds about 79,000 compounds, 15% with a hit somewhere; the sample as a whole holds those more often. Unmarked numbers belong to inactive results. Activity calls are given as the source filed them. Cut-off read from the data, not from the text of the source: active = growth inhibition above about 70%; inactive = the rest.

Tests used:
[1] = NCI Yeast Anticancer Drug Screen. Data for the rad50 strain (AID 155);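 note: 0% = growth of vehicle-only cultures of the same strain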; settings: S. cerevisiae rad50 strain growth inhibition, hits give high values
Method in brief: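 Growth of the mutant yeast was measured after compound exposure and referenced to vehicle-treated cultures.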

[2] = NCI Yeast Anticancer Drug Screen. Data for the mec2-1 strain (AID 157); settings: S. cerevisiae mec2-1 strain, hits give high values
Method in brief: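 Test agents were screened against the mec2-1 yeast strain, with defined DNA repair or cell cycle alteration. Growth was scored as inhibition against vehicle-only controls.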

[3] = NCI Yeast Anticancer Drug Screen. Data for the sgs1 mgt1 strain (AID 161);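 note: 0% = growth of cultures given vehicle only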; settings: S. cerevisiae sgs1 mgt1 strain, hits give high values
Method in brief: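 Test agents were incubated with a DNA-repair-mutant yeast strain. Growth was then read and compared against vehicle-treated controls.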

[4] = NCI Yeast Anticancer Drug Screen. Data for the cln2 rad14 strain (AID 165);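 note: 0% = growth equal to vehicle treated cultures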; settings: S. cerevisiae cln2 rad14 strain, hits give high values
Method in brief: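 Growth of compound-exposed yeast (cln2 rad14 genotype) measured and expressed as inhibition relative to vehicle.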

[5] = NCI Yeast Anticancer Drug Screen. Data for the bub3 strain (AID 167); settings: S. cerevisiae bub3 mutant strain, hits give high values
Method in brief: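 Whole-cell yeast assay. The mutant strain was incubated with compounds, and growth inhibition was determined by comparison with vehicle-treated cells.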

[6] = NCI Yeast Anticancer Drug Screen. Data for the mlh1 rad18 strain (AID 175); settings: S. cerevisiae mlh1 rad18 strain growth inhibition, hits give high values
Method in brief: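 In this whole-cell yeast screen, a strain with altered DNA damage repair is challenged with compound, and its growth is measured against matched vehicle-treated controls.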

[7] = at 5.0 µM (retest, dose inferred, filed as 0.5)
[8] = at 50.0 µM (retest, dose inferred, filed as 5.0)

Structure (SMILES) | growth inhibition [1, 7] [%] | growth inhibition [1, 8] | growth inhibition ([1]; at 50.0 µM) | growth inhibition [2, 7] [%] | growth inhibition [2, 8] | growth inhibition ([2]; at 50.0 µM) | growth inhibition [3, 7] [%] | growth inhibition [3, 8] | growth inhibition ([3]; at 50.0 µM) | growth inhibition [4, 7] [%] | growth inhibition [4, 8] | growth inhibition ([4]; at 50.0 µM) | growth inhibition [5, 7] [%] | growth inhibition [5, 8] | growth inhibition ([5]; at 50.0 µM) | growth inhibition [6, 7] [%] | growth inhibition [6, 8] | growth inhibition ([6]; at 50.0 µM)
CCCCN(CCCC)CCC(O)c1cc2c(c3ccccc13)CCCC2 (configuration not stated) | 1 | 99% (active) | 99.4% (active) | 5 | 100% (active) | 99.2% (active) | 10 | 100% (active) | 99.7% (active) | 0 | 98% (active) | 67.1% | 10 | 99% (active) | 97.8% (active) | 9 | 99% (active) | 99.5% (active)
Nc1nc(-c2cc3cc(Cl)ccc3o2)cs1 | 47 | 75% (active) | 1.1% | 34 | 61% | -6.7% | 39 | 75% (active) | 24.4% | 35 | 50% | 15.8% | 46 | 71% (active) | 43.7% | 51 | 79% (active) | -4.25%
Cc1c(C[n+]2cc3ccccc3cc2/C=N/O)ccc2ccccc12 | 1 | 31% | 19.1% | 3 | 39% | 10.1% | 2 | 31% | 5.5% | -2 | -6% | -3.1% | 1 | 19% | 97.2% (active) | 1 | 37% | 16.8%
Cc1cc([N+](=O)[O-])ccc1NC(=O)N(C)CCOC(=O)Nc1ccccc1 | 48 | 90% (active) | 84% (active) | 43 | 95% (active) | 89.2% (active) | 42 | 96% (active) | 89.5% (active) | 32 | 97% (active) | 86.4% (active) | 44 | 97% (active) | 89.3% (active) | 64 | 96% (active) | 87.8% (active)
CCN(CC)CCN(C)c1ccc(CO)c2c1C(=O)c1ccccc1S2=O (configuration not stated) | 5 | 74% (active) | 95.8% (active) | -3 | 28% | 60.9% | -5 | 78% (active) | 96.3% (active) | 2 | 23% | 33.5% | 2 | 9% | 82.4% (active) | -1 | 73% (active) | 97.9% (active)
COc1ccc(C2=C(Cl)C(=O)N(c3ccc(O)cc3)C(=O)C2(Cl)Cl)cc1 | 18 | 99% (active) | 57.7% | 13 | 99% (active) | 59.7% | 31 | 99% (active) | 57.2% | 4 | 98% (active) | 58% | 3 | 99% (active) | 47.9% | 15 | 98% (active) | 58.2%
O=C(CCc1c[nH]c2ccccc12)c1ccccc1O | 2 | 5% | 17.5% | -1 | 14% | 22.1% | 5 | 16% | 59.3% | -13 | -18% | -21.4% | 2 | 14% | 73.8% (active) | -5 | 12% | 43.4%
O=C(O)/C=C/c1ccc(Cl)c(Cl)c1 | 9 | 83% (active) | 93.1% (active) | -15 | 55% | 64.3% | 11 | 59% | 55.1% | 19 | 45% | 63.5% | -1 | 77% (active) | 86.8% (active) | -17 | 90% (active) | 92.9% (active)
O=C1C=CC2C(=O)c3ccccc3C(=O)C2=C1 (configuration not stated) | 21 | 89% (active) | 73.5% (active) | 17 | 76% (active) | 63.5% | 4 | 72% (active) | 56.9% | 5 | 71% (active) | 66.7% | 1 | 55% | 45.5% | 4 | 67% | 69.2%
